# Source: PubChem
# Sfp PPTase inh = qHTS Assay for Inhibitors of Bacillus subtilis Sfp phosphopantetheinyl transferase (PPTase); 4'-phosphopantetheinyl transferase ffp (Bacillus subtilis), Q9F4F7; Biochemical Sfp PPTase activity, qHTS; Potency, µM, usual class: inhibitors; actives 3.5% (n = 310,000);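 also: the enzyme is Sfp with the accession as filed and its product quenches rhodamine fluorescence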
#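 Compounds were incubated with enzyme (final 15 nM) for 15 min at room temperature before substrate addition started the reaction. Fluorescence at 525 nm excitation, 598 nm emission was recorded immediately and after 30 minutes.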
# L3MBTL1 block = qHTS Assay for the Inhibitors of L3MBTL1. actives 0.66% (n = 230,000). AID 485360, 2010. AlphaScreen L3MBTL1–H3K9me1 peptide binding. Potency, µM (series often up to 57.1 µM), hits mostly inhibitors; also: nearly all actives have a fitted effect of over 60% in size
#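 AlphaScreen assay: L3MBTL1 (50 nM final) was preincubated 30 min at room temperature with biotinylated H3(1-15)K9me1 peptide (75 nM final), then 30 min with library compounds; streptavidin donor and nickel chelate acceptor beads (10 ug/mL final) added, 30 min dark.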
# BAZ2B block = qHTS Assay for Inhibitors of BAZ2B. Bromodomain adjacent to zinc finger domain protein 2B (Homo sapiens), Q9UIF8. Potency, µM (top dose mostly 114 µM), actives largely listed as inhibitors. actives 4.4% (n = 360,000). AlphaScreen BAZ2B-H3K14Ac peptide displacement; also: nearly all actives have a fitted effect of over 60% in size
# Target sequence (Q9UIF8 whole entry, looked up, the tested form may be a part): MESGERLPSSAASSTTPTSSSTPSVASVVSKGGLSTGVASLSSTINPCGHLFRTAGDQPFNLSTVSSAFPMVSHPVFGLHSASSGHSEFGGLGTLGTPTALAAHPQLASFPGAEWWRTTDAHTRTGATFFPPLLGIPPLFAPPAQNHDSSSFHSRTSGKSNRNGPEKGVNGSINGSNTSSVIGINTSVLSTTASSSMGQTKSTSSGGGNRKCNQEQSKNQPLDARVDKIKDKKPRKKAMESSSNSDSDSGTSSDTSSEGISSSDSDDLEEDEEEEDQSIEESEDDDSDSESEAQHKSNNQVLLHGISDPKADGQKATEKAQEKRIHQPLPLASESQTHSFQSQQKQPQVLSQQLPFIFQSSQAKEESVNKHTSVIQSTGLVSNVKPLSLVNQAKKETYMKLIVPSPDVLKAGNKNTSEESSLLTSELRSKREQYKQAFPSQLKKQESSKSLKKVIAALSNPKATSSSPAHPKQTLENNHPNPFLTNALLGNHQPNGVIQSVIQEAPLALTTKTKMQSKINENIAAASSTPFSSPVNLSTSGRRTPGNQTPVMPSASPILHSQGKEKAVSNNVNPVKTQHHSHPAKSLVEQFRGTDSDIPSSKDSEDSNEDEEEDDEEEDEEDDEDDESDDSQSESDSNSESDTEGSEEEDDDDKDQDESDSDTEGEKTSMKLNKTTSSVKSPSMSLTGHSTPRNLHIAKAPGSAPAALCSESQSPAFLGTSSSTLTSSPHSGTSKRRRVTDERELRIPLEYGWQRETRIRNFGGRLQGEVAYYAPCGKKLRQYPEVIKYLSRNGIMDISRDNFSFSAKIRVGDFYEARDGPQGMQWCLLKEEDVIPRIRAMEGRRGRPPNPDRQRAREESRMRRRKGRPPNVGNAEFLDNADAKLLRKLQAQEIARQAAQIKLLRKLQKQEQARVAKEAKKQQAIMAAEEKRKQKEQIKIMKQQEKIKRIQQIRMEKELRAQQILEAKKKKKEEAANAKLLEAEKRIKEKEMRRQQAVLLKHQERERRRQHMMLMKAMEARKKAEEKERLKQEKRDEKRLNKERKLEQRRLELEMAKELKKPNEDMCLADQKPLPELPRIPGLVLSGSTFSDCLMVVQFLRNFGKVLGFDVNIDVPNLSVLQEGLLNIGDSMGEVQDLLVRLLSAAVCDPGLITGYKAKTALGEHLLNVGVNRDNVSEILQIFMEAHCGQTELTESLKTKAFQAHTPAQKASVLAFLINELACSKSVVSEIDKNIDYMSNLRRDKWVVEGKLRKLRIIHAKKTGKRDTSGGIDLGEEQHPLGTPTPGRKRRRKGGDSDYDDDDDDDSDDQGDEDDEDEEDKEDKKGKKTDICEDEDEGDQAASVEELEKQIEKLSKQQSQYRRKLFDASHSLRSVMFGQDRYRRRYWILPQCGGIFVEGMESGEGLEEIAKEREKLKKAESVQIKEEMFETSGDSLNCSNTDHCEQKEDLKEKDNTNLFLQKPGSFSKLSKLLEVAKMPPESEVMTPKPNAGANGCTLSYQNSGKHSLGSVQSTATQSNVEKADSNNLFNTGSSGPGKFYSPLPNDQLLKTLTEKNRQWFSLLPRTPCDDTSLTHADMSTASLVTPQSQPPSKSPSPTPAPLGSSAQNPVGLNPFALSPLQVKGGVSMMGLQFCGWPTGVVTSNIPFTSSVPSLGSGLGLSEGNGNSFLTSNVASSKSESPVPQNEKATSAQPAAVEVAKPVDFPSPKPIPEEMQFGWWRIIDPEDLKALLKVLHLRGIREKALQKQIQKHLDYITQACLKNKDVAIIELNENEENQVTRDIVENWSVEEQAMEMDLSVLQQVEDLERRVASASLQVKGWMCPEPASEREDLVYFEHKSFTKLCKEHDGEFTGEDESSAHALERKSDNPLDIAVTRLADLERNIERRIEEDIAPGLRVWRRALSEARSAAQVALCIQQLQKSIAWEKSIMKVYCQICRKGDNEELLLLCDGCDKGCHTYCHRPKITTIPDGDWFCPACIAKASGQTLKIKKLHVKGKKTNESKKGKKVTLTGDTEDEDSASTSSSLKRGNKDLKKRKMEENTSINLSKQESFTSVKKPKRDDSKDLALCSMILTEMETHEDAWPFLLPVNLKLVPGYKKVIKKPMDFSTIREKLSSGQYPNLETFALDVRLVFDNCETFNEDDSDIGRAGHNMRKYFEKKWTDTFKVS
#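 BAZ2B 50 nM plus b-H3(5-23)K14Ac 50 nM, PBS pH 7.4/0.01% Tween-20, 30 min RT; compound added (max 110 uM), 30 min RT; streptavidin donor/Ni-chelate acceptor beads 10 ug/mL final, 20 min dark; AlphaScreen read.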
# G9a block = qHTS Assay for Inhibitors of Histone Lysine Methyltransferase G9a; Potency, µM (highest dose often 102 µM), hits mostly inhibitors; AID 504332, 2011; G9a H3K9 monomethylation, AlphaScreen, 2 h; Histone-lysine N-methyltransferase EHMT2 (Homo sapiens), Q96KQ7; actives 8.8% (n = 350,000); also: nearly all actives have a fitted effect of over 75% in size
#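 Step 1: enzyme (final 20 nM) with compound, 15 min RT. Step 2: substrate peptide 500 nM and SAM 20 uM, 2 h RT. Step 3: anti-H3K9me1 antibody and AlphaScreen beads, 10 min, then plate read.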
# HP1b chromo inh = HTS for Inhibitors of HP1-beta Chromodomain Interactions with Methylated Histone Tails; AID 540317, 2011; Potency, µM (doses to about 114 µM), hits mostly inhibitors; AlphaScreen HP1-beta / biotin-H3K9me3 peptide binding; actives 0.56% (n = 390,000); also: nearly all actives have a fitted effect of over 70% in size
#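 AlphaScreen: HP1-beta (50 nM) preformed 30 min with biotin-H3(1-18)K9me3 peptide (50 nM) in PBS pH 7.4, 0.01% Tween-20. Compound added for 30 min at RT, then streptavidin donor/nickel chelate acceptor beads (10 ug/mL) for 30 min.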
# JMJD2A Tudor = qHTS Assay for Inhibitors of JMJD2A-Tudor Domain; AlphaScreen JMJD2A-Tudor / H3K4me3 peptide binding; actives 4.4% (n = 390,000); Potency, µM (top dose mostly 114 µM), most hits filed as inhibitors; AID 504339, 2011; also: nearly all actives have a fitted effect of over 50% in size
# Numbers stand for hits; i = inactive; ? = inconclusive; nt = no result given; ! = not confirmed by another sample; [ ] = remark or other dose. Rows were chosen to be rich in hits. Some 12% of all compounds tested hit in one or more screens of this group. Calls follow the shape of the dose curve; as a rule, active = well fitted curve in the direction sought with a large enough effect; inconclusive = small, poorly fitted or top-dose-only effect, or another doubt; inactive = no such curve, though single readings can be large; an effect the other way counts as inactive or inconclusive.
SMILES,Sfp PPTase inh,L3MBTL1 block,BAZ2B block,G9a block,HP1b chromo inh,JMJD2A Tudor
CCOc1cc(C2Sc3ccccc3NC3=C2C(=O)c2ccccc23)ccc1O (configuration not stated),nt,nt,nt,13µM,?,14µM
O=[N+]([O-])c1nn(-c2ccccc2)n(O)c1=NC1CCN(Cc2ccccc2)CC1,i,i,i,i,i,i
COc1ccc(-c2nc3c(c(SCC(=O)Nc4ccccc4OC)n2)Cc2cccc(C)c2O3)cc1,nt,nt,i,i,i,i
CCC(=O)NC(Nc1sc2c(c1C(=O)OC)CCC2)C(Cl)(Cl)Cl (configuration not stated),20µM,i,?,i,i,i
C/C(=N\Nc1nc2ccccc2nc1C)c1ccccc1O,i,i,i,22.4µM,i,i
CCC(=O)Nc1sc2c(c1C(N)=O)CCC2,i,i,i,i,i,i
Cc1cccc(NC(=S)N/N=C/c2ccc([N+](=O)[O-])s2)c1,i,?,10µM,?,?,56µM
CN(Cc1ccco1)S(=O)(=O)c1ccc(CN2C(=O)c3cccnc3C2=O)s1,i,nt,i,?,i,32µM
Brc1cccc(CNc2nc3ccccc3n2CCN2CCCCC2)c1,i,?,i,?,i,i
Cc1ccc(CN2CCN(/N=C/c3ccc(Cl)c([N+](=O)[O-])c3)CC2)cc1,i,nt,14µM,14µM,?,45µM
NCCCCN,i,nt,nt,50µM!,nt,nt
O=C(NCc1ccco1)c1nc2ccccc2s1,i,i,i,i[12.7 µM],i,i
COc1cc(N=c2ssnc2Cl)c(OC)cc1Cl,10µM,i,28µM,1.1µM,11µM,25µM
CC1C2(C)OC(=N)C(C#N)(C(C)O2)C1(C#N)C#N (configuration not stated),i,i,i,70.8µM,i,i
O=c1c2cc(N3CCOCC3)ccc2[nH]c(=S)n1CCN1CCCC1,i,i[11.4 µM],i,?,i,?
Cc1cc(C)nc(SCC(=O)NNS(=O)(=O)c2ccc(C#N)cc2)n1,nt,?,56.2µM,7.94µM,?,44.7µM
CC(C)(C)NC(=O)CSc1ncnc2c1nnn2Cc1ccccc1Cl,i,i,i,i,i,50µM
Cc1cc[n+](Cc2ccc([N+](=O)[O-])cc2)cc1,i,i,i,45µM,i,i
O=C(/C=C/c1ccc[nH]1)c1ccccc1,56µM,i,?,?,i,18µM
COc1cc(NS(=O)(=O)c2ccc(N/C=C\C(=O)c3ccc(OC)c(OC)c3)cc2)nc(OC)n1,i,i,i,?,i,i
Cc1ccc(/C=N/n2c(-c3ccncc3)n[nH]c2=S)cc1,?,i,i,1.41µM,i,2.24µM
O=C(O)c1ccc2c(c1)CC(c1ccccc1)OC2=O (configuration not stated),i,i,i,?,i,i
Cc1cccc(COCC(CC(C)C)N2CCN(C(=O)c3ccc(C(F)(F)F)cc3)CCC2=O)c1 (configuration not stated),i,i,i,?,i,i
CCNc1ccccc1CP(=O)(c1ccccc1)c1ccccc1O (configuration not stated),1.41µM,nt,39.8µM,?,31.6µM,50.1µM
CCNC(=S)NNC(=S)NCc1ccccc1,56µM,i,i,10µM,i,1.3µM
SMILES,Sfp PPTase inh,L3MBTL1 block,BAZ2B block,G9a block,HP1b chromo inh,JMJD2A Tudor
O=C(O)c1c(Sc2ccccc2)c2cc(Cl)ccc2n1Cc1ccc(Cl)cc1,i,nt,nt,nt,nt,nt
CCCc1ccc(/C=C2\C(=O)c3ccccc3C(O)=C2C(=O)OCC)cc1,2.82µM,i,20µM,5.62µM,nt,nt
O=C(N/N=C/c1cc([N+](=O)[O-])ccc1O)C(O)(c1ccccc1)c1ccccc1,i,i,?,nt,i,79.4µM
CC(C)OC(=O)CC1C(=O)NCCN1C(=S)NC(=O)c1ccccc1 (configuration not stated),18µM,i,?,32µM,i,i
COc1cccc2cc3c(=O)n(-c4ccccc4)nc-3oc12,i,nt,?,?,i,45µM
Oc1ccc2oc3c(c2c1C=NCc1ccncc1)CCCC3,50µM,i,i,71µM,i,i
C=C1CCC[C@]2(C)C[C@H]3OC(=O)C(CNCC(OC)OC)[C@H]3CC12 (some centres not stated),i,nt,i,79µM,i,i
Cc1c(C(=O)N2CCCC(C)C2)sc2ncnc(N3CCCCC3C)c12 (configuration not stated),79.4µM,nt,i,i,i,i
Cc1ccc(Cl)c(OCCCCN2CCC(C)CC2)c1,nt,nt,nt,nt,i,i
CC1CCCN(C2=C(Cl)C(=O)N(c3cccc(Cl)c3)C2=O)C1 (configuration not stated),i,i,i,i,i,i
Cc1ccc(N=Cc2cc3c(cc2[N+](=O)[O-])OCO3)cc1[N+](=O)[O-],nt,nt,nt,nt,i,?
COC(=O)c1ccccc1NC(=O)c1cc(=O)c2ccc(C)c(C)c2o1,nt,nt,i,i,i,i
Cc1ccc([N+](=O)[O-])cc1S(=O)(=O)N1CCC(C)CC1,i,i,i,56.2µM,?,i[11.4 µM]
O=c1cc(C(F)(F)F)[nH]c2ccccc12,i,i,i,i,i,i
COc1cc(Br)c(CN2CCCN(C)CC2)cc1OC,i,i,i,70.8µM,i,i
CC(=O)c1cc2c(cc1N/C(=N/S(=O)(=O)c1ccc(F)cc1)c1ccccc1)OCO2,nt,nt,i,i,i,i
c1ccc(-c2ccc(OCCN3CCCC3)cc2)cc1,i,nt,nt,nt,nt,nt
CCc1nnc(NS(=O)(=O)c2ccc(NC(=S)NC(=O)c3ccncc3)cc2)s1,i,nt,?,50.1µM,i,?
COc1cc(NC(=O)c2cnc(N)s2)cc(C(=O)Nc2cccc(C(F)(F)F)c2)c1,i,nt,20µM,?,i,32µM
COc1ccc(C2(CNC(=O)C(=O)Nc3ccc(F)cc3)CCCC2)cc1OC,nt,nt,i,i,i,i
CCOC(=O)CNC(=O)CSc1ccc2nnc(-c3ccc(F)cc3)n2n1,i,i,i,32µM,i,i
O=C(Nc1ccccc1)c1ccc(S(=O)(=O)N2CCOCC2)cc1,i,nt,i,i[12.7 µM],i,i
O=C(Nc1ccccc1C(=O)N1CCN(Cc2ccccc2)CC1)c1ccccn1,i,i,i,14µM,i,?
O=C1CCCC2=C1C(c1ccc(Cl)cc1)N=C(Nc1nc3ccccc3o1)N2 (configuration not stated),nt,nt,nt,nt,i,i
Cc1noc(Cn2c(=O)c3cc4c(cc3n(CC(=O)Nc3ccc(C(C)C)cc3)c2=O)OCO4)n1,nt,nt,i,i,i,i
